PTHR1 agonist = activates the human parathyroid hormone receptor PTHR1. 410,000 tested, 0.075% active. Q03431. Potency, µM (doses to about 115 µM), for inactives: at the highest dose activation, usual class: activators. HEK293 GP2 PTHR1 cells, GloSensor cAMP luminescence, 1 h; also: nearly all actives have a fitted effect of over 55% in size
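HEK-293-derived GP2 cells expressing PTHR1 and a GloSensor cAMP reporter, 3,000/well, plated overnight, given luciferin plus IBMX (each 0.5 mM as added) for 1 h at 37 °C, then compound for 1 h at 37 °C. Luminescence was read after 15 min at room temperature.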
GLP1R cytotox = cytotoxicity counter-screen for GLP-1 receptor inverse agonists. 410,000 tested, 0.13% active. AID 624418. HEK293 cAMP-luciferase reporter cells, luminescence, 24 h. Potency, µM (doses to about 38.3 µM), without a hit: top-dose activity change, negative = inhibition, hits mostly inhibitors;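 also: loss of luciferase light is scored as toxicity; % is scaled to controls: 0 for no effect and ±100 for the full control effect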
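1536-well qHTS counterscreen of the MLSMR; 200 cells/uL, 12 h pre-incubation, 23 nL cpd, 24 h at 37 deg C 5% CO2, luciferase detection reagent, 12 min RT, luminescence. Inhibition = undesired.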
GLP1R ag = activates the human GLP-1 receptor. HEK293 GLP-1R CRE-luciferase, luminescence, 4-6 h; cells express a hypersensitive GLP-1R form. P43220. 380,000 tested, 0.007% active. Potency, µM (doses to about 45.6 µM), for inactives: top-dose activation, most hits filed as activators; also: % of control where 0% means no effect
GLP1R inv ag = acts as inverse agonist at human GLP-1 receptor; 410,000 tested, 1.6% active; HEK293 GLP-1R CRE-luciferase, luminescence, 24 h; GLP-1R form is constitutively active; Potency, µM (titrated, usually from 38.3 µM), for inactives: at the highest dose activity change, negative = inhibition, hits mostly inhibitors; P43220; also: % is scaled to controls: 0 for no effect and ±100 for the full control effect; nearly all actives have a fitted effect of over 55% in size
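Luminescence readout: a drop in cAMP-driven luciferase signal flags inverse agonism at a constitutively active GLP-1R stably expressed in HEK293. Compound exposure lasted 24 hr at 37 deg C, 5% CO2.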
Active calls of the source: *; i = inactive; ? = inconclusive; nt = no result shown; [ ] = remark or other dose. Sampled rows, rich in hits. Any-hit rate of the full collection: about 1.7%. Calls follow the shape of the dose curve; as a rule, active = well fitted curve in the direction sought with a large enough effect; inconclusive = small, poorly fitted or top-dose-only effect, or another doubt; inactive = no such curve, though single readings can be large; an effect the other way counts as inactive or inconclusive. Potency is read from the fitted curve at half-maximal effect.

SMILES	PTHR1 agonist	GLP1R cytotox	GLP1R ag	GLP1R inv ag
Cc1sc(NC(=O)c2ccco2)c(C(c2ccccc2)N2CCC(C)CC2)c1C (configuration not stated)	-15%	-12%	0%	6.3µM*
CC(CCc1ccccc1)NC(=O)CNC(=S)N(Cc1cccs1)C1CCCC1 (configuration not stated)	-23%	-3%	11%	5µM*
O=S(=O)(c1ccc(Cl)cc1)N1CCN(C(=S)Nc2ccc(F)c(Cl)c2)CC1	-37%	-17%	-6%	8.9µM*
COc1cc2c(cc1OC)[C@@H](Cc1cc(OC)c(OC)c(OC)c1)[N@+](C)(CCCOC(=O)CC/C=C/CCC(=O)OCCC[N@+]1(C)CCc3cc(OC)c(OC)cc3[C@H]1Cc1cc(OC)c(OC)c(OC)c1)CC2	nt	nt	0%	nt
CC1(C)C([N+](=O)[O-])C(c2ccccc2O)NC(c2ccccc2O)C1[N+](=O)[O-] (configuration not stated)	i	21%	6%	10µM*
C[C@]12CCC(=O)C=C1[C@@H]1C[C@H]1[C@H]1[C@@H]3[C@@H]4C[C@H]4[C@@]4(CCC(=O)O4)[C@@]3(C)CC[C@@H]12	nt	nt	1%	nt
CCOc1ccccc1NC(=O)c1cc(S(=O)(=O)NC2CCCC2)ccc1F	-29%	14%	nt	6.3µM*
Cc1oc(-c2ccccc2Cl)nc1CS(=O)(=O)CC(=O)NC(C)CCc1ccccc1 (configuration not stated)	-94%	-11%	-3%	10µM*
CC(=O)c1ccc(-c2cc([C@H]3[C@H]4C=CC[C@@H](C)[C@@H]4C(=O)N3Cc3ccccc3)ccc2F)cc1	-24%	-6%	3%	11µM*
Cc1cc(Cl)ccc1C1=CC(=O)C[C@H](c2ccc(F)cc2)C1	i	-3%	-2%	11µM*
Cc1ccc(C(=O)NC2CCCCCCC2)c(Cl)c1	-47%	6%	0%	4µM*
COc1ccc(-c2cc(C)no2)cc1S(=O)(=O)N1CCN(c2ccccn2)CC1	-34%	-8%	7%	-7%
Cc1ccc([C@@H]2CC=C(C(=O)O)[C@H](c3ccc(C(C)(C)C)cc3)N2S(=O)(=O)c2ccc(C)cc2)cc1	-36%	-17%	-4%	?
CC(=O)c1cccc(Oc2cc(NN3CCCCC3)c([N+](=O)[O-])cc2[N+](=O)[O-])c1	-24%	?	18%	10µM*
C=CCN(CC=C)C(=S)NC(=O)c1ccc(C)c(Br)c1	i	?	-3%	3.2µM*
Cc1nn2c(-c3cccc(NC(=O)c4ccccc4)c3)nnc2c2ccccc12	2%	1%	nt	19%
CCOCCCNC(=S)NNC(=O)CCn1nc(C)c(Br)c1C	i	?	3%	5.6µM*
O=C(CN(Cc1ccco1)Cc1ccco1)Nc1cc(S(=O)(=O)N2CCCCC2)ccc1Cl	-26%	-3%	-3%	10µM*
O=S(=O)(c1cccs1)N1CN(Cc2ccc(Cl)cc2)c2nc3ccccc3nc21	-4%[57.5 µM]	-8%	-5%	1%
CCOc1ccc(/C=C/C2=CC(C)(C)NC(=S)N2)cc1	-11%	5.6µM*	5%	?
COc1ccc(NC(=O)CC2C(=O)N(c3cccc(OC)c3)C(=O)N2Cc2cccnc2)cc1 (configuration not stated)	i	-10%	nt	11%
CCCCN(C)S(=O)(=O)c1cc2c(cc1Br)CCN2C(=O)C1CC1	i	-5%	24%	?
CCN(CC)c1ccc(NC(=O)Cn2c3ncccc3c(=O)n2-c2ccccc2)c(C)c1	i	5%	nt	21%
Cc1ccc(-c2nn3c(-c4ccccc4C)nnc3c3ccccc23)cc1	i	6%	nt	6%
Cc1ccc(-c2nn(-c3ccccn3)c(=O)c3ccccc23)cc1	?	-1%	16%	-6%
CC(C)(C)c1ccc(OCCCC(=O)NNC(=O)c2ccccc2O)cc1	i	-28%	3%	13µM*
COc1ccc(-c2csc(C(O)c3ccc(F)c(F)c3)n2)cc1 (configuration not stated)	-38%	-7%	8%	11µM*
CC(=O)Nc1cc(-c2nc3ccccc3s2)ccc1C	i	-1%	nt	8%
CCCCSc1nc2c([nH]1)c(=O)n(C)c(=S)n2C	-34%	-5%	0%	6%
